Screening results from PubChem.
Shown is part of a subset that was picked to be rich in hits.
Dicer processing: inhibitors of human Dicer processing of pre-microRNA. z-score at 25 µM. Q9UPY3. hit rate 6% among 47,000. cat-ELCCA pre-miR-21 Dicer processing, chemiluminescence; stronger effect = higher value; in the data active = z-score above about 3, passing the limit was not always enough;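 note: plate controls were vehicle for no effect and no enzyme for full effect; higher signal means more uncleaved substrate so more Dicer inhibition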
* marks the source's active call; other numbers are inactive results.

SMILES | Dicer processing
S=C(Nc1ccc(N2CCOCC2)nc1)Nc1cc(Cl)ccc1Cl | 0.43
CCc1c(OS(=O)(=O)c2ccc(Br)cc2)c2ccccc2n(C)c1=O | -0.78
Cc1ccc2c(=O)c(C(=O)c3ccccc3C)coc2c1 | 2
Cc1ccc(N2C(=O)C3ON(c4ccccc4)C(c4ccncc4)C3C2=O)cc1Cl (stereo unspecified) | 0
CCOc1ccccc1C1C(C(=O)OC(C)C)=C(C)NC2=C1C(=O)CCC2 (stereo unspecified) | -0.14
COc1ccccc1NS(=O)(=O)c1sc2ccc(Cl)cc2c1C | 3.3*
CCN(CC)C1=C(C(=O)c2ccccc2)N(CC(N)=O)S(=O)(=O)c2ccccc21 | 3.1*
Cc1c(C)c(C)c2[nH]c(-c3ccc4c(c3)OCO4)nc2c1C | 0.22
O=c1c2c(N3CCCCC3)cc(N3CCCCC3)nc2n(-c2ccccc2)c(=O)n1-c1ccccc1 | 0.74
Cc1nc2nc[nH]n2c(=O)c1CCO | -1.5
CCc1c(C)[nH]c2ccc([N+](=O)[O-])cc12 | 1.2
O=C1CCC(=O)N1CNc1ccc(F)cc1F | 4.6*
CCC(C)NC(=O)c1nn2c(c1Cl)NC(c1ccc(Cl)cc1)CC2C(F)(F)F (stereo unspecified) | 4.9*
CCCOc1ccc(Oc2nc(NCC)nc(N(C)C)n2)nn1 | 1.2
Cn1c(=O)c2c(ncn2CC(=O)Nc2ccc(F)c(Cl)c2)n(C)c1=O | 0.34
CC(C)(C)c1cc2nc(C(F)(F)F)cc(NNC(=O)c3ccc(Cl)cc3)n2n1 | 5.2*
O=C(c1ccco1)c1cn(CCOc2ccccc2)c2ccccc12 | -0.39
CC1OCC/C1=N/OC(=O)Nc1c(Cl)cccc1Cl (stereo unspecified) | -1.4
O=C(CSc1nc2ncccc2[nH]1)Nc1ccc(Cl)cc1 | -0.22
COC(=O)Oc1ccc2c(=O)c(-c3ccccc3)coc2c1 | 0.85
Cc1ccc(S(=O)(=O)Nc2ccc(C)cc2C)cc1 | 1.6
Cc1ccccc1CN1C(=O)C(O)(CC(=O)c2cccnc2)c2cc(Cl)ccc21 (stereo unspecified) | 2.4
CC(C)c1cc(Br)c(NC(=O)NCCN2CCN(c3nccc(C(F)(F)F)n3)CC2)c(Br)c1 | 0.8
CSc1scc2c1/C(=N/OC(=O)Nc1ccc(Cl)cc1)CC(C)(C)C2 | 0.6
O=c1[nH]c2c(F)cccc2c(O)c1-c1ccccc1 | -0.48
SMILES | Dicer processing
CCOc1ccc(-n2c(O)cnc2Nc2nc(C)cc(C)n2)cc1 | 1.3
O=S(=O)(c1ccc(Cl)c2ccccc12)N1CCN(c2ccccc2)CC1 | 1.5
CCOC(=O)c1c(C)nn(-c2ccc([N+](=O)[O-])cc2)c1C | -0.28
CCCc1nn(C(=O)c2ccco2)cc1C(=O)OCC | 2.6
COc1ccc(OC)c(-c2sccc2CC(=O)O)c1 | 3.8*
CCO/C=N\C1=C(C#N)C(c2ccc(Cl)cc2)c2ccc3ccccc3c2O1 (stereo unspecified) | 3.9*
c1ccc(Nc2nc(-c3ccccc3)nc3ccccc23)cc1 | 0.12
CCOC(=S)SCc1c(F)cccc1Cl | 4.3*
N#CCCN(CN1C(=O)C(=O)c2cc(Br)ccc21)C1CCCCC1 | -3.1
CCOC(=O)c1c(NC(=S)N2CCN(C)CC2)sc(C)c1C | -1.9
CC(C)(C)c1ccc(S(=O)(=O)N(C(=O)c2ccncc2)c2ccc3oc(=O)sc3c2)cc1 | 6.7*
C=C(C)CC1C(=O)N(S(=O)(=O)c2ccc(Cl)cc2)N=C1C (stereo unspecified) | -1.6
CCCOc1ccc(N2C(=O)CC(SCC(N)C(=O)OCC)C2=O)cc1 (stereo unspecified) | -0.88
Cc1ccc(Cn2c(NCc3ccco3)nc3c2c(=O)n(C)c(=O)n3C)cc1 | 0.5
Cc1c(Cl)cccc1Nc1n[nH]c(=S)s1 | 0.45
O=C1OCCCN=C(c2ccccc2)c2ccccc21 | -0.18
Cc1nc(C)c(-c2csc(Nc3ccc(C(=O)O)cc3)n2)s1 | -1.9
O=C1c2cccc3cccc(c23)C(=O)N1CCCC(=O)N1CCc2ccccc21 | 1.3
CCn1cc(C(=O)OC)c(=O)c2cc(C(F)(F)F)ccc21 | 0.29
C=CCOc1cccc(C2c3c(oc4ccccc4c3=O)C(=O)N2c2ccccn2)c1 (stereo unspecified) | 2.2
CCN1CCN(c2nc3c(c(=O)[nH]c(=O)n3C)n2CC(O)COC(C)C)CC1 (stereo unspecified) | -1
O=C1C2Sc3[nH]c(=O)sc3C(c3ccc(O)cc3)C2C(=O)N1c1ccc(Br)cc1 (stereo unspecified) | -0.35
Nc1ccc(C(=O)OCCCc2nc3ccc(N)cc3[nH]2)cc1 | -2.3
